From ChEMBL document CHEMBL1157539, “Thousands of chemical starting points for antimalarial lead identification” (Nature, 2010)

Each molecule was assayed on HepG2 (assay: GSK_TCMDC: Percent inhibition of human HepG2 cell line. Test compounds present at 10uM.).
Assay type: functional

Compound | Inhibition
O=C(O)C(F)(F)F.c1cc(CNCCN2CCNCC2)cc(-c2ccc(-c3nc4ccccc4[nH]3)cc2)c1 | 3%
O=C(Nc1cccc(-c2ccc(-c3nc4ccccc4[nH]3)cc2)c1)c1cccnc1 | 18%
COc1ccc2nc3cc(Cl)ccc3c(NCCCO)c2c1 | 32%
CCn1c(C)cc(C=C2SC(=Nc3ccccc3)NC2=O)c1C | 27%
CC(C)NC(C)(C)CN(Cc1ccc(-c2ccc(C(F)(F)F)cc2)cc1)C(=O)Cn1c(CCc2cccc(F)c2F)nc(=O)c2ccccc21 | 44%
O=C(NCCCCN1CCC(c2ccc3ccccc3c2O)CC1)c1ccc(NC(=O)c2ccc(Cl)cc2)cc1 | 34%
COc1ccc(-c2cnc3[nH]cc(-c4ccc(C(=O)O)cc4)c3c2)cn1.O=C(O)C(F)(F)F | 35%
Oc1cccc2ccc(Nc3ccccn3)nc12 | 72%
Cc1ccccc1N1CCN(c2ccc(C(=O)NC(C)C)cn2)CC1.O=C(O)C(F)(F)F | 13%
COc1ccc2nccc([C@@H](O)CN3CCC(CO)(NCc4cc5ccccc5o4)CC3)c2c1.O=C(O)C(=O)O | 12%
COc1ccc(NC(=O)CCNc2cc(C)nc(NCCc3ccc(F)cc3)n2)cc1.O=C(O)C(F)(F)F | 27%
Cc1cc(O)c(-c2ccc(Sc3ccc(Cl)cc3)cc2)c(C)n1 | 0%
CN1CCN(Cc2cccc(-c3cc4nccc(Nc5ccc(Oc6ccccc6)cc5)c4cc3Cl)c2)CC1 | 10%
Cc1ccc(S(=O)(=O)NC2CCN(c3ccnc4cc(Cl)ccc34)C2)cc1.O=C(O)C(F)(F)F (centres undefined) | 21%
